TrxR1 substrate – substrates of rat thioredoxin reductase 1; Potency, µM (doses to about 114 µM), for inactives: top-dose activity change, negative = substrate turnover; purified TrxR1 substrate turnover, NADPH consumption readout; 390,000 tested, 0.01% active; O89049; AID 588456; further: potency means the concentration at half of the fitted maximal effect; on the % scale 0 is the no-effect control and ±100 the full control effect; nearly all actives have a fitted effect of over 50% in size
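Rat TrxR1, dispensed at 90 nM, was prereduced with 400 uM NADPH (final) for 5 min at ~22 deg C, then incubated with compound 15 min before 400 uM selenite. A first-read NADPH fluorescence drop versus no-compound background flagged substrates.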
Mito fusion act – blocks mitochondrial division or promotes mitochondrial fusion | S. cerevisiae fusion-defective mutant growth rescue, CellTiterGlo 48 h | Potency, µM (doses to about 46.1 µM), without a hit: top-dose growth rescue (activation), most hits filed as activators | 320,000 tested, 0.23% active | AID 485298; further: potency means the concentration at half of the fitted maximal effect; % of control where 0% means no effect; nearly all actives have a fitted effect of over 45% in size
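S. cerevisiae fusion-defective temperature-sensitive mutants (e.g. fzo1-1, mgm1-5) grown 48 h at 37C in YPEG (ethanol/glycerol non-fermentable) medium with 23 nl compound per well; growth rescue read as CellTiterGlo luminescence.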
A549 viability – A549 cytotoxicity, counter-screen for Nrf2 inhibitors; A549 ARE-Fluc cells, CellTiter-Fluor viability, 18-24 h; Potency, µM (series often up to 46 µM), inactives show top-dose activity change, negative = cytotoxicity, most hits filed as inhibitors; 390,000 tested, 0.16% active; AID 504648; further: potency means the concentration at half of the fitted maximal effect; on the % scale 0 is the no-effect control and ±100 the full control effect
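A549 ARE_Fluc cells in 5% FBS OPTI-MEM were exposed to compounds in concentration-response for 18-24 h at 37 deg C. Viability was read by CellTiter-Fluor fluorescence (Ex 405/Em 525) after 30 min, before the luciferase read.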
TrxR1 inh – inhibitors of rat thioredoxin reductase 1; 390,000 tested, 1% active; AID 588453; Potency, µM (series often up to 114 µM), for the others: at the top dose activity change, negative = inhibition, usual class: inhibitors; O89049; recombinant rTrxR1, NADPH fluorescence consumption, selenite substrate; further: potency means the concentration at half of the fitted maximal effect; on the % scale 0 is the no-effect control and ±100 the full control effect; nearly all actives have a fitted effect of over 65% in size
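Rat TrxR1 (90 nM in the dispensed reagent) was pre-reduced with 400 uM NADPH for 5 min at room temperature, then incubated with compound for 15 min. After 400 uM selenite was added, NADPH fluorescence (Ex 340/Em 450 nm) was followed for 8 min.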
IDH1 R132H inh – blocks human mutant IDH1 R132H enzyme; O75874; IDH1-R132H enzyme, NADPH consumption, diaphorase/resazurin fluorescence; Potency, µM (top dose mostly 76.6 µM), inactives show at the highest dose activity change, negative = inhibition, hits mostly inhibitors; 390,000 tested, 0.093% active; AID 602179; further: potency means the concentration at half of the fitted maximal effect; on the % scale 0 is the no-effect control and ±100 the full control effect; nearly all actives have a fitted effect of over 65% in size
Target sequence (O75874 whole entry R132H, stated change not applied): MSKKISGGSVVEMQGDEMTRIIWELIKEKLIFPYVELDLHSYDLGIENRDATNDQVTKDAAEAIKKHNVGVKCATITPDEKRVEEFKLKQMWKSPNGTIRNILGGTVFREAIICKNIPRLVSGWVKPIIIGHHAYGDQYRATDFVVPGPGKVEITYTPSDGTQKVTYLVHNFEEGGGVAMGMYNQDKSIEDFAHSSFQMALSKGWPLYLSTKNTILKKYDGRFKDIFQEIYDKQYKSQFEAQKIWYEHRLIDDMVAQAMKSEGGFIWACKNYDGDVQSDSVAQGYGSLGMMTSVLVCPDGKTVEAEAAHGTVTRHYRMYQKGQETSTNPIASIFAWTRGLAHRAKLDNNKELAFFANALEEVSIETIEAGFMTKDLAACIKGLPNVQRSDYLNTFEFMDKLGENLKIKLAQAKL
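IDH1-R132H (0.5 ug/mL dispensed) in pH 7.5 Tris buffer was preincubated 30 min with compound, then given a substrate mix of 0.016 mM NADPH and 2 mM alpha-KG for 80 min at room temperature; remaining NADPH was read by diaphorase/resazurin fluorescence.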
Nrf2 inh – Nrf2 pathway inhibition; 360,000 tested, 2.1% active; Potency, µM (doses to about 46 µM), for the others: at the top dose activity change, negative = inhibition, actives largely listed as inhibitors; A549 ARE-Fluc reporter, luciferase luminescence, 18-24 h; further: potency means the concentration at half of the fitted maximal effect; on the % scale 0 is the no-effect control and ±100 the full control effect; nearly all actives have a fitted effect of over 60% in size
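Cells were seeded and rested 2 h, then exposed to compounds for 18-24 h. CellTiter-Fluor was read first as a viability measure. BugLite was added 15 min before the final luminescent read of ARE-luciferase activity in A549 cells.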
IDH1 autofl – autofluorescence interference, mutant IDH1 hit counter-screen | shares compounds with IDH1 R132H inh | Resorufin detection reagent fluorescence interference, cell-free | inhibition of signal, % at 51.2 µM | 750 tested, under 10 active | AID 623980;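 further: 0% = wells with normal resorufin and full inhibition = wells lacking resorufin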
IDH1 WT – selectivity of mutant IDH1 inhibitors: human wild-type IDH1. shares compounds with IDH1 R132H inh. WT IDH1 enzyme, NADPH diaphorase/resazurin fluorescence. Potency, µM (top dose mostly 115 µM), for the others: at the highest dose activity change, negative = inhibition, usual class: inhibitors. 750 tested, 9% active. AID 623995;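 further: potency means the concentration at half of the fitted maximal effect; 0% = full WT IDH1 enzyme control and full inhibition = no enzyme wells; nearly all actives have a fitted effect of over 55% in size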
Target sequence (O75874 whole entry, looked up): as the sequence (O75874 whole entry R132H, stated change not applied) above, with H132R counted along it
mIDH1 confirm – mutant IDH1 (human) inhibition, confirmed; shares compounds with IDH1 R132H inh; IDH1 R132H enzyme, NADPH diaphorase/resazurin fluorescence; Potency, µM (series often up to 76.6 µM), for the others: at the top dose activity change, negative = inhibition, usual class: inhibitors; 750 tested, 83% active; further: potency means the concentration at half of the fitted maximal effect; nearly all actives have a fitted effect of over 50% in size
Numbers without * were called inactive; u = inconclusive; x = no result shown; [ ] = another dose, or the depositor's remark. This is a sample that favours compounds with a hit; in the whole collection about 3.1% have one here. The call rests on the fitted dose curve; in most records, active means well fitted curve in the direction sought with a large enough effect; inconclusive means small, poorly fitted or top-dose-only effect, or another doubt; inactive means no such curve, though single readings can be large; an effect the other way counts as inactive or inconclusive.

SMILES | TrxR1 substrate | Mito fusion act | A549 viability | TrxR1 inh | IDH1 R132H inh | Nrf2 inh | IDH1 autofl | IDH1 WT | mIDH1 confirm
COc1cc(C2c3c(-c4ccccc4O)n[nH]c3C(=O)N2Cc2ccco2)ccc1OCC(C)C (stereo unspecified) | -3.5% | x | -17.5% | 8.1% | u | -28.7% | 0.7 | -19.3% | 20µM*
COc1cc(C2c3c(-c4ccccc4O)n[nH]c3C(=O)N2CCO)ccc1OCC(C)C (stereo unspecified) | 0.8% | x | -0.3% | 8.4% | -26.6% | -7.6% | x | x | x
O=C(CNC(=O)c1ccc(Cl)cc1)OC(C(=O)Nc1cc(C(F)(F)F)ccc1Cl)c1ccccc1 (stereo unspecified) | x | x | u | x | x | 4.2% | x | x | x
Nc1cc(C(=O)O)c(N)c2c1C(=O)c1ccccc1C2=O | -7.1% | -12.4% | u | 15.3% | -0.1% | u | x | x | x
Cc1ccccc1C(=O)NCC(=O)OC(C(=O)Nc1cc(C(F)(F)F)ccc1Cl)c1ccccc1 (stereo unspecified) | x | x | 5.9% | x | x | -17.9% | x | x | x
CCCNC(=O)NS(=O)(=O)c1ccc(Cl)cc1 | 8.2%[57.1 µM] | -14.9% | 6.4% | 17.3%[57.1 µM] | 13.8% | 27.7% | x | x | x
Cc1cc2c(s1)c1cnn(Cc3ccccc3Cl)c(=O)c1n2C | x | x | -4.9% | x | x | 18.5% | x | x | x
CCOc1ccc(S(=O)(=O)NCCc2c(C)[nH]c3c(Cl)cccc23)cc1C | -5.9% | x | -14.7% | 8.4% | -4.2% | -5.7% | x | x | x
NC(=NCCc1ccccc1)NS(=O)(=O)c1ccc(F)cc1 | 8.3% | -1.6% | 3.2% | 15.1% | 6.8% | -9.1% | x | x | x
N#CC1=C2N=C(N)c3ccccc3N2C2=C(C(=O)CCC2)C1c1ccc(F)cc1 (stereo unspecified) | 0.1% | -0.9% | -1.9% | 5.9% | u | u | -3.5 | -1.3% | u
CCc1ccc(S(=O)(=O)/N=C2\C=CC(=O)c3ccccc32)cc1 | x | 9.6% | x | x | x | x | x | x | x
Cc1ccc(O)c(-c2n[nH]c3c2C(c2ccccc2F)N(Cc2ccco2)C3=O)c1 (stereo unspecified) | -4.4% | x | u | 17.4% | u | u | -10.1 | -20.9% | 25.1µM*
CCC(=O)c1ccc(N2CCN(C(=O)c3ccccc3Br)CC2)c(F)c1 | 11.8%[57.1 µM] | 1.3% | 7.4% | 24.1%[57.1 µM] | 3.6% | 10.0% | x | x | x
O=C1CCSC2(C(=O)N(Cc3ccc(F)cc3)c3ccccc32)N1c1ccc(Cl)cc1 (stereo unspecified) | 2.9% | x | -1.3% | 29.7% | u | -17.6% | -8.3 | -14.6% | 20µM*
CCCC(=O)N(c1ccc2oc3c(c2c1)CCCC3)S(=O)(=O)c1ccc(CC)cc1 | 7.5% | x | 1.5% | 25.6% | -6.2% | u | x | x | x
O=C(NC1CCCC1)C(c1ccncc1)N(C(=O)Cc1cccs1)c1ccccc1 (stereo unspecified) | 14.4%[57.1 µM] | 1.2% | -3.6% | 18.8%[57.1 µM] | u | 4.4% | -1.3 | 5.9% | u
CC(C)c1ccc(NC2CCCN(C(=O)c3ccc(N4CCOCC4)cc3)C2)cc1 (stereo unspecified) | -11.5% | -1.0% | -1.4% | -8.8% | 44.7µM* | u | -9.4 | -3.7% | 20µM*
O=C1c2[nH]nc(-c3ccccc3O)c2C(c2ccc(Cl)cc2)N1Cc1ccco1 (stereo unspecified) | 4.5% | x | -22.3% | 12.4% | 39.8µM* | -3.8% | -1.5 | 1.3% | 28.2µM*
CCN1c2ccccc2NC2C1C(C(C)=O)C(=O)N2c1ccc(Cl)cc1 (stereo unspecified) | -9.0% | -5.7% | -11.9% | -25.0% | 0.5% | u | x | x | x
COc1ccc(C)cc1N(C(=O)c1snc(C(N)=O)c1N)C(C(=O)NC1CCCCC1)c1ccc(C)o1 (stereo unspecified) | 12.3% | -15.5% | -15.6% | 7.2% | u | u | -2.6 | 1.7% | 14.1µM*
Cc1cccc2c(=O)[nH]c3c(-c4nc(-c5ccc(Cl)cc5)cs4)c(O)cn3c12 | 17.1% | x | x | 24.2% | x | x | x | x | x
COc1cccc(C(C(=O)NC2CCCCC2)N(C(=O)Cc2cccs2)c2ccc(-n3cnnn3)c(OC)c2)c1 (stereo unspecified) | 1.4%[57.1 µM] | -3.5% | -13.6% | -1.7%[57.1 µM] | u | u | 0.7 | -4.1% | 8.91µM*
CC(=O)Nc1ccc(C2=NNC(=NCC3CCCO3)SC2)cc1 (stereo unspecified) | -2.3% | -4.0% | 7.9% | -1.2% | u | 10.5% | -5.3 | 364.1% | 44.7µM*
Fc1cccc(NCc2cccn2-c2nnc(N3CCOCC3)s2)c1 | 2.8% | x | 5.9% | 18.1% | 2.4% | u | x | x | x

Assay outcomes deposited in PubChem BioAssay by National Center for Advancing Translational Sciences (NCATS).
